Assay results reported in PubChem BioAssay AID652208 (Broad Institute, 2013).
Potency and affinity values are given separately. Values without a mark were called inactive.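 Rule for the calls: active = Loss of cell signal with fitted half-effect dose at or below twice the top valid tested dose; inconclusive = Poor fit, or flat fit from -70 to -30 percent; inactive = Half-effect above limit, rising signal, or flat within 30 percent.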

experiment: viability loss in HEK293T cells – cell-based, cherry-picks, cytotoxicity control for HIV Vif inhibitor project, dose response (AID 652208); conditions: CellTiter-Glo luminescence, 24 h; series mostly up to 26 µM; activity change, negative = cytotoxicity: at the top concentration;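 note: 0% = median neutral control wells and -100% = median staurosporine control wells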

Q: Which “activity change, negative = cytotoxicity” value does the source give for `CCc1cccc2cc3c(N)c(C(=O)Nc4ccc(S(=O)(=O)N5CCCC5)cc4)sc3nc12` here?
A: 0.681%

Q: For `N#Cc1c2ccc(OCC(N)=O)cc2n2ccccc12`, which “activity change, negative = cytotoxicity” value is on record?
A: -2.27%

Q: With `O=C(CSc1ncccn1)NC(=O)Nc1ccc2c(c1)OCCO2` as the compound, how does the “activity change, negative = cytotoxicity” value read?
A: -4.69%

Q: Which “activity change, negative = cytotoxicity” value does the source give for `Oc1ccc(-c2nc(-c3ccc(O)c(O)c3)cs2)cc1` here?
A: 1.6%

Q: With `COc1ccc(C(=O)c2sc3nc(C)cc(-c4cccs4)c3c2N)cc1OC` as the compound, how does the “activity change, negative = cytotoxicity” value read?
A: -23.2%

Q: With `COc1ccc(CNC(=O)Nc2cccs2)cc1OC` as the compound, how does the “activity change, negative = cytotoxicity” value read?
A: -1.77%

Q: With `Cc1cccc(N2CCN(C(=O)c3cc4ccccc4oc3=O)CC2)c1C` as the compound, how does the “activity change, negative = cytotoxicity” value read?
A: 5.98%

Q: With `O=S(=O)(Nc1nc2ccccc2nc1NCc1ccco1)c1ccc(Cl)cc1` as the compound, how does the “activity change, negative = cytotoxicity” value read?
A: -17.6%

Q: Which “activity change, negative = cytotoxicity” value does the source give for `COc1ccc(CNC(=O)CN2C(=O)NC(c3ccccc3)(c3ccccc3)C2=O)cc1` here?
A: -6.23%

Q: With `COc1ccc2nc3ccccc3nc2c1NC(=O)c1ccc(Cl)cc1` as the compound, how does the “activity change, negative = cytotoxicity” value read?
A: 1.12%

Q: For `Cc1nnc(NC(=O)Cn2nc(C)c3ccccc3c2=O)s1`, which “activity change, negative = cytotoxicity” value is on record?
A: -11.4%

Q: For `CCN1CCc2c(sc(N)c2C(N)=O)C1`, which “activity change, negative = cytotoxicity” value is on record?
A: 0.158%

Q: With `COc1ccc(OC)c(/C(O)=C/C(=O)C(=O)Nc2cc(C)ccc2OC)c1` as the compound, how does the “activity change, negative = cytotoxicity” value read?
A: -1.12%

Q: With `CCOC(=O)c1c(NC(=O)CCC(=O)N2CCOCC2)sc2c1CC(C)(C)OC2` as the compound, how does the “activity change, negative = cytotoxicity” value read?
A: 6.96%

Q: With `CCOc1ccc(C(=O)c2cc([N+](=O)[O-])ccc2N2CCOCC2)cc1` as the compound, how does the “activity change, negative = cytotoxicity” value read?
A: -13.8%

Q: Which “activity change, negative = cytotoxicity” value does the source give for `COc1cccc(NC(=O)c2cc(C(=O)Nc3cccc(OC)c3)n(C)n2)c1` here?
A: -15.1%

Q: With `CCC1(CC)NC(=O)N(CC(=O)Nc2ccc(OCc3ccccc3)cc2)C1=O` as the compound, how does the “activity change, negative = cytotoxicity” value read?
A: -11.7%

Q: With `Cc1nnc2ccc(-c3ccc(NS(=O)(=O)c4ccc(F)cc4F)cc3)nn12` as the compound, how does the “activity change, negative = cytotoxicity” value read?
A: -2.74%

Q: For `COc1cc2ccccc2cc1C(=O)Nc1ccc(Cl)cn1`, which “activity change, negative = cytotoxicity” value is on record?
A: -22.3%

Q: With `Cc1cc(OCC(C)C)ccc1/C(O)=C1/C(=O)C(=O)N(Cc2cccnc2)C1c1ccncc1` (configuration not stated) as the compound, how does the “activity change, negative = cytotoxicity” value read?
A: 3.25%

Q: With `Cc1ccc(-c2nn3c(C)nnc3c3ccccc23)cc1S(=O)(=O)NCc1ccccc1` as the compound, how does the “activity change, negative = cytotoxicity” value read?
A: -23.3%

Q: With `Cc1ncoc1C(=O)N1CCCC(C(=O)c2ccc(Oc3ccccc3)cc2)C1` (configuration not stated) as the compound, how does the “activity change, negative = cytotoxicity” value read?
A: -2.5%

Q: For `CCOc1ccc2c(C)c(C(=O)O)oc2c1OCC`, which “activity change, negative = cytotoxicity” value is on record?
A: 0.912%

Q: For `O=C(CCCCn1ccc(=O)[nH]c1=O)Nc1ccc(O)c(C(=O)O)c1`, which “activity change, negative = cytotoxicity” value is on record?
A: -5.73%

Q: With `COc1ccc2nc(N3C(=O)C(O)=C(C(=O)c4ccco4)C3c3ccccc3OC)sc2c1` (configuration not stated) as the compound, how does the “activity change, negative = cytotoxicity” value read?
A: 7.88%

Q: For `COc1ccc(CN(CC(=O)NC2CCCC2)C(=O)CN2C(=O)COc3ccccc32)cc1`, which “activity change, negative = cytotoxicity” value is on record?
A: 3.38%

Q: Which “activity change, negative = cytotoxicity” value does the source give for `CCN(CC)c1ccc2cc(-c3nnc(-c4ccccc4)o3)c(=O)oc2c1` here?
A: -15.4%

Q: With `NCCCCCC(=O)Nc1ccncc1` as the compound, how does the “activity change, negative = cytotoxicity” value read?
A: -9.61%

Q: With `Cc1cc(S(=O)(=O)N2CCOCC2)ccc1OCC(=O)NCCN1CCOCC1` as the compound, how does the “activity change, negative = cytotoxicity” value read?
A: 0.628%

Q: For `COc1ccc(OC)c(NC(=O)c2nc(-c3ccccc3)oc2C)c1`, which “activity change, negative = cytotoxicity” value is on record?
A: -7.11%

Q: Which “activity change, negative = cytotoxicity” value does the source give for `CCOC(=O)C1CCCN(CC(=O)Nc2c(C(=O)OC)[nH]c3ccc(Cl)cc23)C1` (configuration not stated) here?
A: -13.6%

Q: Which “activity change, negative = cytotoxicity” value does the source give for `CCn1c(CC(=O)Nc2ccccc2)nnc1SCC(=O)Nc1nnc(C)s1` here?
A: 4.17%

Q: Which “activity change, negative = cytotoxicity” value does the source give for `Cc1nnc2ccc(-c3cccc(NS(=O)(=O)c4ccccc4Cl)c3)nn12` here?
A: -5.54%

Q: Which “activity change, negative = cytotoxicity” value does the source give for `Cc1nc(NC(=O)C(C)Oc2cccc(Cl)c2)sc1C(=O)N(C)C` (configuration not stated) here?
A: -12.6%

Q: With `O=C(Nc1ccc2c(c1)nc1n2CCOC1)c1ccccc1` as the compound, how does the “activity change, negative = cytotoxicity” value read?
A: -17.4%

Q: With `S=C(Nc1ccccc1)N1CCn2c(nc3ccccc32)C1` as the compound, how does the “activity change, negative = cytotoxicity” value read?
A: -6.92%

Q: Which “activity change, negative = cytotoxicity” value does the source give for `COc1ccc(C(=O)NCc2oc(-c3ccccc3)cc2C(=O)O)cc1` here?
A: 5.02%
